# Data taken from ChEMBL document CHEMBL5606460, “ASAP - DENV-2 NS2B-NS3 protease fluorescence single point” (2024).
# The campaign covered roughly 2,000 compounds. About 110 (5.5%) showed an effect of 50% or more. The full list was thinned out, with strong results kept by preference.
# Biological target: Genome polyprotein (dengue virus type 2) (UniProt P29990)
# [1] = Thailand/16681/1984, Concentration 25.0 uM, Number of replicates 1.0
structure (smiles),measurement,setting,value
CNC(=O)c1cc(Cl)ccc1NS(=O)(=O)c1ccc(OC)cc1,inhibition,"Thailand/16681/1984, Concentration 49.5 uM, Number of replicates 2.0, Standard deviation 1.598704816821166 %",-9.51%
CNC(=O)c1cc(Cl)cc(C)c1NS(=O)(=O)c1ccc(Oc2ccccc2Cl)cc1,inhibition,"Thailand/16681/1984, Concentration 49.5 uM, Number of replicates 2.0, Standard deviation 1.9936078061389018 %",-4.39%
same,inhibition,"Thailand/16681/1984, Concentration 99.01 uM, Number of replicates 2.0, Standard deviation 1.8430300976388188 %",-5.53%
same,inhibition,"Thailand/16681/1984, Concentration 198.0 uM, Number of replicates 2.0, Standard deviation 2.010624849106266 %",-7.09%
CNC(=O)c1cc(Cl)ccc1NS(=O)(=O)c1ccc(NS(C)(=O)=O)cc1,inhibition,"Thailand/16681/1984, Concentration 49.5 uM, Number of replicates 2.0, Standard deviation 0.6295365180266114 %",1.5%
same,inhibition,"Thailand/16681/1984, Concentration 99.01 uM, Number of replicates 2.0, Standard deviation 0.4200098669756753 %",3.13%
same,inhibition,"Thailand/16681/1984, Concentration 198.0 uM, Number of replicates 2.0, Standard deviation 0.4807630318175827 %",6.02%
CNC(=O)c1cnncc1NS(=O)(=O)c1ccc(Oc2ccccc2Cl)cc1,inhibition,"Thailand/16681/1984, Concentration 49.5 uM, Number of replicates 2.0, Standard deviation 2.9688082409176766 %",2.22%
same,inhibition,"Thailand/16681/1984, Concentration 99.01 uM, Number of replicates 2.0, Standard deviation 2.2862743420867915 %",7.71%
same,inhibition,"Thailand/16681/1984, Concentration 198.0 uM, Number of replicates 2.0, Standard deviation 2.701916446857586 %",19.5%
Cc1cc(CO)c2cccc(Cc3ccccc3C(=O)N[C@@H](CCCN)C(=O)O)c2n1,inhibition,"Thailand/16681/1984, Concentration 49.95 uM, Number of replicates 2.0, Standard deviation 1.450239339781055 %",-9.67%
same,inhibition,"Thailand/16681/1984, Concentration 99.9 uM, Number of replicates 2.0, Standard deviation 1.946109361538337 %",0.782%
CCOC(=O)c1cc(CNCc2nnc3ccccn23)[nH]n1,inhibition,"Thailand/16681/1984, Concentration 49.5 uM, Number of replicates 2.0, Standard deviation 0.017813955579008514 %",6.64%
same,inhibition,"Thailand/16681/1984, Concentration 99.01 uM, Number of replicates 2.0, Standard deviation 0.5926797733534107 %",7.63%
same,inhibition,"Thailand/16681/1984, Concentration 198.0 uM, Number of replicates 2.0, Standard deviation 1.0587355780894199 %",6.43%
Cc1cc(CO)c2cccc(CC(=O)N[C@H](Cc3c[nH]cn3)C(=O)O)c2n1,inhibition,"Thailand/16681/1984, Concentration 49.95 uM, Number of replicates 2.0, Standard deviation 0.5871204354474296 %",9.25%
same,inhibition,"Thailand/16681/1984, Concentration 99.9 uM, Number of replicates 2.0, Standard deviation 0.6044303147182479 %",24.8%
O=Cc1ccc(N2CCC(C(=O)N3CCN(Cc4ccc(Cl)nc4)CC3)CC2)cc1,inhibition,[1],10.1%
C[C@H](NC(=O)C1CCN(c2ccc(C=O)cc2)CC1)c1cccc(C(F)(F)F)c1,inhibition,[1],11%
O=Cc1ccc(N2CCC(C(=O)N[C@H]3C[C@@H]3c3ccc(F)c(F)c3)CC2)cc1,inhibition,[1],12.2%
O=Cc1ccc(N2CCC(C(=O)NCc3ccccc3OC(F)(F)F)CC2)cc1,inhibition,[1],12.7%
O=Cc1ccc(N2CCC(C(=O)Nc3ccc(Oc4ccc(Cl)cc4)cc3)CC2)cc1,inhibition,[1],3.01%
O=C(c1cc2ccccc2[nH]1)N1CCC[C@H](c2c[nH]c3ncccc23)C1,inhibition,"Thailand/16681/1984, Concentration 49.5 uM, Number of replicates 2.0, Standard deviation 0.6846779142829902 %",3.74%
same,inhibition,"Thailand/16681/1984, Concentration 99.01 uM, Number of replicates 2.0, Standard deviation 0.6286192340156203 %",6.35%
same,inhibition,"Thailand/16681/1984, Concentration 198.0 uM, Number of replicates 2.0, Standard deviation 0.39513209958624096 %",4.86%
O=Cc1ccc(N2CCC(C(=O)N3CCO[C@@H](c4ccccc4)C3)CC2)cc1,inhibition,[1],8.68%
Cc1cc(CO)c2cccc(Cc3cccc(C(=O)NCCN4CCOCC4)c3)c2n1,inhibition,"Thailand/16681/1984, Concentration 49.95 uM, Number of replicates 2.0, Standard deviation 1.1800261159088588 %",-8.12%
same,inhibition,"Thailand/16681/1984, Concentration 99.9 uM, Number of replicates 2.0, Standard deviation 0.7869239771342965 %",-3.46%
O=C(NCC1(c2ccncc2F)CCC1)[C@@]1(c2ccc(F)cc2)CCCNC1,inhibition,"Thailand/16681/1984, Concentration 49.5 uM, Number of replicates 2.0, Standard deviation 0.9074685157350926 %",-2.89%
same,inhibition,"Thailand/16681/1984, Concentration 99.01 uM, Number of replicates 2.0, Standard deviation 1.7740222143666056 %",-1.32%
same,inhibition,"Thailand/16681/1984, Concentration 198.0 uM, Number of replicates 2.0, Standard deviation 1.670161679604597 %",-0.296%
Cc1cc(CO)c2cccc(CC(=O)N[C@@H](C)C(N)=O)c2n1,inhibition,"Thailand/16681/1984, Concentration 49.95 uM, Number of replicates 2.0, Standard deviation 0.6764350022386235 %",-6.74%
same,inhibition,"Thailand/16681/1984, Concentration 99.9 uM, Number of replicates 2.0, Standard deviation 0.17585957987303982 %",-4.59%
Cc1cc(CO)c2cccc(Cc3cccc(C(=O)N[C@@H](CCN)C(=O)O)c3)c2n1,inhibition,"Thailand/16681/1984, Concentration 49.95 uM, Number of replicates 2.0, Standard deviation 0.6194784255105775 %",-9.07%
same,inhibition,"Thailand/16681/1984, Concentration 99.9 uM, Number of replicates 2.0, Standard deviation 14.524673907807347 %",0.432%
Cc1cc(CO)c2cccc(CC(=O)N[C@@H](CCC(N)=O)C(=O)O)c2n1,inhibition,"Thailand/16681/1984, Concentration 49.95 uM, Number of replicates 2.0, Standard deviation 0.1031646955614498 %",95.6%
same,inhibition,"Thailand/16681/1984, Concentration 99.9 uM, Number of replicates 2.0, Standard deviation 0.012461980167701147 %",98.7%
Cc1cc(CO)c2cccc(Cc3cccc(C(=O)N[C@@H](CCC(N)=O)C(=O)O)c3)c2n1,inhibition,"Thailand/16681/1984, Concentration 49.95 uM, Number of replicates 2.0, Standard deviation 0.9076569964416333 %",26.5%
same,inhibition,"Thailand/16681/1984, Concentration 99.9 uM, Number of replicates 2.0, Standard deviation 0.5346782919570826 %",79%
Cc1cc(CO)c2cccc(Cc3ccccc3C(=O)N[C@@H](CCC(N)=O)C(=O)O)c2n1,inhibition,"Thailand/16681/1984, Concentration 49.95 uM, Number of replicates 2.0, Standard deviation 0.9816783263695582 %",12.6%
same,inhibition,"Thailand/16681/1984, Concentration 99.9 uM, Number of replicates 2.0, Standard deviation 0.9155644195718532 %",39.4%
Cc1cc(CO)c2cccc(Cc3cccc(C(=O)N[C@@H](CCCN)C(=O)O)c3)c2n1,inhibition,"Thailand/16681/1984, Concentration 49.95 uM, Number of replicates 2.0, Standard deviation 0.7049975000059713 %",-1.78%
same,inhibition,"Thailand/16681/1984, Concentration 99.9 uM, Number of replicates 2.0, Standard deviation 0.2824297407941699 %",11.7%
OB1CCc2c(cccc2N2CC[C@@H](O)C2)O1,inhibition,"Thailand/16681/1984, Concentration 49.5 uM, Number of replicates 2.0, Standard deviation 2.1653827241885084 %",-1.07%
same,inhibition,"Thailand/16681/1984, Concentration 99.01 uM, Number of replicates 2.0, Standard deviation 1.9510885480745654 %",-0.363%
same,inhibition,"Thailand/16681/1984, Concentration 198.0 uM, Number of replicates 2.0, Standard deviation 2.0113725552722737 %",1.02%
